From the supplement of paper PMC8728848
This excerpt belongs to a sample that is enriched for the strongest signals.

How the values were obtained:
Assay in all cases: glycan array binding signal (z-score within array); higher = stronger binding
Conditions in all cases: glycan notation: IUPAC condensed, linker removed
Gal(a1-4)Gal(b1-4)Glc = system: Gal(a1-4)Gal(b1-4)Glc
In short: (§1)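 The binding signal is a Z-score computed within each array and averaged over linkers. Arrays of the same protein sequence at different concentrations or buffers were also averaged together. Data originate from 3228 arrays in the Consortium for Functional Glycomics database, kept only where the protein sequence was available.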

Gal(a1-4)GlcNAc = system: Gal(a1-4)GlcNAc
In short: as §1

Gal(a1-3)Gal(b1-4)GlcNAc = system: Gal(a1-3)Gal(b1-4)GlcNAc
In short: as §1

[1] = system: Gal(a1-3)Gal(b1-4)[Fuc(a1-3)]GlcNAc(b1-2)Man(a1-3)[Gal(a1-3)Gal(b1-4)[Fuc(a1-3)]GlcNAc(b1-2)Man(a1-6)]Man(b1-4)GlcNAc(b1-4)GlcNAc
In short: as §1

[2] = system: Gal(a1-3)Gal(b1-4)GlcNAc(b1-6)GalNAc
In short: as §1

[3] = system: Gal(a1-3)Gal(b1-4)[Fuc(a1-3)]GlcNAc
In short: as §1

[4] = system: Gal(a1-3)Gal(b1-4)GlcNAc(b1-3)GalNAc
In short: as §1

[5] = system: Gal(a1-3)[Gal(a1-4)]Gal(b1-4)GlcNAc
In short: as §1

Gal(a1-3)Gal = system: Gal(a1-3)Gal
In short: as §1

Gal(a1-4)Gal(b1-4)GlcNAc = system: Gal(a1-4)Gal(b1-4)GlcNAc
In short: as §1

Epa22
glycan array binding signal (z-score) (Gal(a1-4)Gal(b1-4)Glc): -0.375 | glycan array binding signal (z-score) (Gal(a1-4)GlcNAc): 10.5

Actinohivin (Actinomycete K97)
glycan array binding signal (z-score) (Gal(a1-3)Gal(b1-4)GlcNAc): -0.163 | glycan array binding signal (z-score) [1]: 0.092

Wza (Escherichia coli), P0A930
glycan array binding signal (z-score) [2]: 3.84

AgI/II Vhelical-GFP (Streptococcus mutans)
glycan array binding signal (z-score) [1]: -0.151 | glycan array binding signal (z-score) [3]: -0.245

BambL (Burhholderia ambifaria), Q0B4G1
glycan array binding signal (z-score) [4]: -0.314 | glycan array binding signal (z-score) [5]: -0.316

SpGH101 (Streptococcus pneumoniae), Q8DR60
glycan array binding signal (z-score) (Gal(a1-3)Gal(b1-4)GlcNAc): -0.162

AgI/IIC123-GFP (Streptococcus mutans)
glycan array binding signal (z-score) (Gal(a1-4)GlcNAc): 0.706

LcI (Legionella pneumophila)
glycan array binding signal (z-score) (Gal(a1-3)Gal): -0.38 | glycan array binding signal (z-score) (Gal(a1-4)Gal(b1-4)GlcNAc): -0.363
